# Test results taken from the supplement of paper PMC13380429.
# Test system: Vero E6 infected with SARS-CoV-2
# Experiment: inhibition of SARS-CoV-2 cytopathic effect; higher = more antiviral protection, active = above 15
# Details: 48 h
SMILES,inhibition of SARS-CoV-2 cytopathic effect (1 nM),inhibition of SARS-CoV-2 cytopathic effect (8.33 nM),inhibition of SARS-CoV-2 cytopathic effect (100 nM),inhibition of SARS-CoV-2 cytopathic effect (833.33 nM),inhibition of SARS-CoV-2 cytopathic effect (10000 nM)
O=C(Nc1ccc(Cl)nc1)c1ccc(Cl)cc1,0.45% (inactive),1.94% (inactive),2.79% (inactive),0.19% (inactive),0.84% (inactive)
Cc1nc2n(c(=O)c1CCN1CCC(c3noc4cc(F)ccc34)CC1)CCCC2O (stereo not given) [paliperidone],-1.5% (inactive),-3.74% (inactive),-2.02% (inactive),-3.59% (inactive),-4.1% (inactive)
Oc1ccc(Cl)cc1 [parachlorophenol],1.78% (inactive),-0.13% (inactive),1.68% (inactive),2.25% (inactive),-1.37% (inactive)
C=CCC1(CC(C)C)C(=O)NC(=O)NC1=O [butalbital],-0.15% (inactive),4.37% (inactive),2.7% (inactive),1.69% (inactive),1.37% (inactive)
O=c1[nH]cnc2c([C@@H]3N[C@H](CO)[C@@H](O)[C@H]3O)c[nH]c12 [forodesine],-0.75% (inactive),0.06% (inactive),-1.79% (inactive),-1.77% (inactive),-2.56% (inactive)
O=NO [sodium-nitrite],1.28% (inactive),-0.03% (inactive),3.46% (inactive),3.43% (inactive),0.91% (inactive)
CCn1c(=O)c(-c2cc[nH]n2)cc2c(C)nc(N)nc21 [voxtalisib],2.67% (inactive),3.03% (inactive),1.3% (inactive),0.46% (inactive),-4.32% (inactive)
O=C(Nc1cccc(C(F)(F)F)c1)Nc1cc(S(=O)(=O)NC2CC2)ccc1-c1ccsc1,-0.22% (inactive),-0.85% (inactive),0.27% (inactive),0.38% (inactive),0.46% (inactive)
N[C@H]1C(O)O[C@H](CO)[C@@H](O)[C@@H]1O (mixture of isomers) [glucosamine],3.44% (inactive),0.07% (inactive),2.73% (inactive),0.81% (inactive),1.42% (inactive)
Cc1ccc(-c2nc3ccc(C)cn3c2CC(=O)N(C)C)cc1,0.77% (inactive),1.21% (inactive),0.45% (inactive),1.14% (inactive),-2.98% (inactive)
CNc1cc(OC)c(C(=O)NC2CCN(Cc3ccccc3)C2C)cc1Cl (stereo not given) [nemonapride],-1.01% (inactive),2.19% (inactive),0.65% (inactive),-1.52% (inactive),2.33% (inactive)
CCN1CCC[C@H]1CNC(=O)c1c(O)c(Cl)cc(Cl)c1OC [raclopride],-5.41% (inactive),-4.22% (inactive),-1.29% (inactive),-2.68% (inactive),-0.07% (inactive)
Cc1cn([C@H]2C=C[C@@H](CO)O2)c(=O)[nH]c1=O [stavudine],-1.15% (inactive),2.97% (inactive),4% (inactive),2.52% (inactive),-1.21% (inactive)
O=C1NCCN1c1ncc([N+](=O)[O-])s1 [niridazole],0.2% (inactive),-2.07% (inactive),-4.84% (inactive),-1.39% (inactive),-4.56% (inactive)
CCOc1ccc(C(=O)OCCN(CC)CC)cc1 [parethoxycaine],0.82% (inactive),-3.01% (inactive),-2.92% (inactive),-0.3% (inactive),-0.09% (inactive)
CC[C@@]1(O)C(=O)OCc2c1cc1n(c2=O)Cc2cc3cc(O)ccc3nc2-1 [10-hydroxycamptothecin],-0.65% (inactive),-0.13% (inactive),-3.85% (inactive),-12.8% (inactive),-13.8% (inactive)
CO[C@H]1C[C@H](O[C@H]2CC[C@@]3(C)[C@H](CC[C@@H]4[C@@H]3CC[C@]3(C)[C@@H](C5=CC(=O)OC5)[C@@H](OC(C)=O)C[C@]43O)C2)O[C@@H](C)[C@@H]1O [oleandrin],-3.22% (inactive),-5.79% (inactive),-12.1% (inactive),-12.2% (inactive),-9.58% (inactive)
Cc1cc(Nc2cc(CN3CCOCC3)c3nc(C)c(Cc4ccc(Cl)cc4F)n3n2)n[nH]1,-0.17% (inactive),1% (inactive),-1.28% (inactive),-6.68% (inactive),-11.6% (inactive)
Cc1cc(C)c2c(c1)[C@@H](N(Cc1cc(C(F)(F)F)cc(C(F)(F)F)c1)c1nnn(C)n1)CCCN2C[C@H]1CC[C@H](C(=O)O)CC1 [evacetrapib],2.13% (inactive),-0.17% (inactive),-3.28% (inactive),-0.14% (inactive),3.85% (inactive)
C[C@H](N)C(=O)O [L-alanine],1.06% (inactive),-0.48% (inactive),0.43% (inactive),-0.48% (inactive),-4.52% (inactive)
C[n+]1ccc(C(=O)NCc2ccccc2)cc1 [enisamium-iodide],-0.64% (inactive),7.37% (inactive),-0.6% (inactive),4.79% (inactive),0.11% (inactive)

SMILES,inhibition of SARS-CoV-2 cytopathic effect (1 nM),inhibition of SARS-CoV-2 cytopathic effect (8.33 nM),inhibition of SARS-CoV-2 cytopathic effect (100 nM),inhibition of SARS-CoV-2 cytopathic effect (833.33 nM),inhibition of SARS-CoV-2 cytopathic effect (10000 nM)
O=C(NCc1ccc2c(c1)OCO2)c1c(Cl)cccc1Cl [alda-1],-2.37% (inactive),0.82% (inactive),-2.66% (inactive),-5.92% (inactive),-3.23% (inactive)
CN1CC(O)C2=C/C(=N/NC(N)=O)C(=O)C=C21 (stereo not given) [carbazochrome],2.27% (inactive),3.04% (inactive),-0.28% (inactive),-1.11% (inactive),0.54% (inactive)
CC(C)Nc1cc(-c2c[nH]c(C(=O)N[C@H](CO)c3cccc(Cl)c3)c2)c(Cl)cn1,-2.18% (inactive),0.33% (inactive),-2.23% (inactive),-5.21% (inactive),-6.01% (inactive)
Clc1ccccc1CNC[C@H]1CC[C@H](CNCc2ccccc2Cl)CC1,-1.74% (inactive),-2.28% (inactive),-1.13% (inactive),-3.17% (inactive),16.4% (active)
CC(=O)N1CCC(C(=O)N(CCCN2CCC(Cc3ccc(C(N)=O)cc3)CC2)c2ccc(C)c(Cl)c2)CC1,0.74% (inactive),-0.02% (inactive),-0.6% (inactive),0.17% (inactive),2.52% (inactive)
CCOc1cncc(/C=C/CCNC)c1,0.97% (inactive),-1.63% (inactive),-0.92% (inactive),0.41% (inactive),3.59% (inactive)
C1Cc2[nH]nc(-c3nn[nH]n3)c2C1,-1.32% (inactive),-1.1% (inactive),-1.82% (inactive),-3.19% (inactive),2.43% (inactive)
CN1CCC(Nc2ncc3ncnc(Nc4ccc(F)c(Cl)c4)c3n2)CC1,0.68% (inactive),1.23% (inactive),-4.55% (inactive),-7.55% (inactive),-2.79% (inactive)
O=C1C2C=Nc3ccccc3C2=NN1c1ccc(Cl)cc1 (stereo not given),0.17% (inactive),-0.02% (inactive),1.99% (inactive),3.3% (inactive),-0.09% (inactive)
Cc1sc2c(c1C)C(c1ccc(Cl)cc1)=N[C@@H](CC(=O)Nc1ccc(OCCOCCOCCOCCNc3cccc4c3C(=O)N(C3CCC(=O)NC3=O)C4=O)cc1)c1nnc(C)n1-2 (stereo not given in full),-0.01% (inactive),-1.32% (inactive),-2.57% (inactive),1.39% (inactive),-3.1% (inactive)
OCc1cc([C@@H](O)CNCCCCCCOCCOCc2c(Cl)cccc2Cl)ccc1O [vilanterol],-1.65% (inactive),-1.28% (inactive),0.86% (inactive),-0.19% (inactive),-2.68% (inactive)
COc1ccc(CN2CCN(C(c3ccc(F)cc3)c3ccc(F)cc3)CC2)c(OC)c1OC [lomerizine],1.2% (inactive),-4.42% (inactive),-2.46% (inactive),-4.97% (inactive),-3.64% (inactive)
COc1ccc2c(C)nc(Nc3nc(C)c(C)c(O)n3)nc2c1 [madrasin],-1.29% (inactive),0.26% (inactive),1.24% (inactive),0.66% (inactive),30.8% (active)
Cc1ccccc1C(=O)Nc1ccc(C(=O)N2CCCC(O)c3cc(Cl)ccc32)c(C)c1 (stereo not given) [tolvaptan],1.52% (inactive),1.94% (inactive),0.74% (inactive),-1.55% (inactive),1.54% (inactive)
CC(C)(O)c1coc(S(=O)(=O)NC(=O)Nc2c3c(cc4c2CCC4)CCC3)c1,-0.7% (inactive),-2.3% (inactive),-3.97% (inactive),0.34% (inactive),-0.6% (inactive)
Cc1cc(=O)[nH]c(=S)[nH]1 [methylthiouracil],0.85% (inactive),2.29% (inactive),-0.49% (inactive),1.73% (inactive),-0.31% (inactive)
NCCc1c[nH]cn1 [histamine],-0.66% (inactive),1.36% (inactive),0.17% (inactive),1.23% (inactive),1% (inactive)
COC(=O)C1=C(C)NC(C)=C(C(=O)OCCN(C)Cc2ccccc2)C1c1cccc([N+](=O)[O-])c1 (stereo not given) [nicardipine],0.9% (inactive),0.28% (inactive),0.23% (inactive),-0.11% (inactive),-1.36% (inactive)
CN1CCN(C(c2ccccc2)c2ccccc2)CC1 [cyclizine],-1.86% (inactive),-1.86% (inactive),-1.97% (inactive),-0.45% (inactive),0.42% (inactive)
COc1cccc(OC)c1C(=O)N[C@@H]1C(=O)N2[C@@H]1SC(C)(C)[C@@H]2C(=O)O [methicillin],-3.39% (inactive),1.78% (inactive),-1.39% (inactive),-0.54% (inactive),1.21% (inactive)
